About 83,000 compounds went through this panel and 20% of them were active in at least one assay; those are over-represented in the sample as a whole.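 How to read the values: 0–100, growth inhibition (40 = 60% inhibited); 0, no net growth; -100 to 0, cell death (-40 = 40% of starting cells died; -100 = all dead).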 The source made the active and inactive calls. The calls were made as follows: active = growth percent below 10; inactive = the rest.
Columns and labels:
Assay in all cases: NCI-60 one-dose screen, 48 h (100 = growth as untreated, 0 = no growth, -100 = all killed)
SK-MEL-2 melanoma = conditions: 10 µM unless noted
EKVX NSCLC = conditions: 10 µM unless noted
SN12C renal = conditions: 10 µM unless noted
UO-31 renal = conditions: 10 µM unless noted
TK-10 renal = conditions: 10 µM unless noted
ACHN renal = conditions: 10 µM unless noted
CAKI-1 renal = conditions: 10 µM unless noted
A498 renal = conditions: 10 µM
HL-60(TB) leukemia = conditions: 10 µM unless noted
CCRF-CEM leukemia = conditions: 10 µM unless noted
MOLT-4 leukemia = conditions: 10 µM unless noted
RPMI-8226 leukemia = conditions: 10 µM unless noted
OVCAR-8 ovarian = conditions: 10 µM unless noted
OVCAR-5 ovarian = conditions: 10 µM unless noted
OVCAR-4 ovarian = conditions: 10 µM unless noted
SK-OV-3 ovarian = conditions: 10 µM unless noted
IGROV1 ovarian = conditions: 10 µM unless noted
OVCAR-3 ovarian = conditions: 10 µM unless noted
HS 578T breast = conditions: 10 µM unless noted
SR leukemia = conditions: 10 µM unless noted

Measured: growth

CC(C)=CC1C(C(=O)OCc2cccc(Oc3ccccc3)c2)C1(C)C (stereo not given)
inactive: SK-MEL-2 melanoma 108% | EKVX NSCLC 82.4% | SN12C renal 94.5% | UO-31 renal 76.5% | TK-10 renal 96.6% | ACHN renal 91.6% | CAKI-1 renal 59.6% | A498 renal 69.6% | HL-60(TB) leukemia 119% | CCRF-CEM leukemia 102% | MOLT-4 leukemia 83.3% | RPMI-8226 leukemia 91.7% | OVCAR-8 ovarian 100% | OVCAR-5 ovarian 101% | OVCAR-4 ovarian 97.3% | SK-OV-3 ovarian 102% | IGROV1 ovarian 93.1% | OVCAR-3 ovarian 102% | HS 578T breast 101%

CC(=O)Nc1ccc(NC(=O)c2ccc([As](O)O)cc2)cc1
inactive: SK-MEL-2 melanoma 96% | EKVX NSCLC 110% | SN12C renal 93.9% | UO-31 renal 69.4% | TK-10 renal 136% | ACHN renal 105% | CAKI-1 renal 107% | A498 renal 133% | CCRF-CEM leukemia 47.7% | MOLT-4 leukemia 108% | SR leukemia 73.8% | RPMI-8226 leukemia 34.5% | OVCAR-8 ovarian 102% | OVCAR-5 ovarian 140% | OVCAR-4 ovarian 103% | OVCAR-3 ovarian 114% | HS 578T breast 117%

CC(C)CCC(=O)O[C@H]1CC[C@H]2[C@@H]3CCC4=CC(=O)CC[C@]4(C)[C@H]3CC[C@]12C
inactive: SK-MEL-2 melanoma 115% | EKVX NSCLC 73.9% | SN12C renal 107% | UO-31 renal 82.1% | TK-10 renal 100% | ACHN renal 98.5% | CAKI-1 renal 88.5% | A498 renal 77.2% | CCRF-CEM leukemia 104% | MOLT-4 leukemia 96% | SR leukemia 90.7% | RPMI-8226 leukemia 98.6% | OVCAR-8 ovarian 104% | OVCAR-5 ovarian 93% | SK-OV-3 ovarian 128% | IGROV1 ovarian 96.3% | OVCAR-3 ovarian 97.9% | HS 578T breast 86.9%

CNC(=O)Oc1ccc(N(C)C)cc1C(C)C
inactive: SK-MEL-2 melanoma 103% | EKVX NSCLC 95.5% | SN12C renal 98.2% | UO-31 renal 88.7% | TK-10 renal 95% | ACHN renal 99.4% | CAKI-1 renal 40.9% | A498 renal 101% | HL-60(TB) leukemia 130% | MOLT-4 leukemia 75.3% | SR leukemia 123% | OVCAR-8 ovarian 105% | OVCAR-5 ovarian 99.8% | OVCAR-4 ovarian 85.9% | SK-OV-3 ovarian 105% | IGROV1 ovarian 109% | OVCAR-3 ovarian 97.7% | HS 578T breast 94.8%

CCC[CH2][Sn]([CH2]CCC)([CH2]CCC)[O]c1ccc(Cl)cc1Cl
active: SK-MEL-2 melanoma -66.9% | EKVX NSCLC -51.7% | SN12C renal -69% | UO-31 renal -85.3% | TK-10 renal -91.7% | ACHN renal -69.5% | CAKI-1 renal -56.6% | A498 renal -98.1% | HL-60(TB) leukemia -23.9% | MOLT-4 leukemia -6.07% | SR leukemia -30.4% | RPMI-8226 leukemia -9.16% | OVCAR-8 ovarian -48.1% | OVCAR-5 ovarian -66.3% | OVCAR-4 ovarian -100% | SK-OV-3 ovarian -97.5% | IGROV1 ovarian -66.9% | OVCAR-3 ovarian -100% | HS 578T breast -10.3%

Oc1c(O)c(Cl)c(Cl)c(Cl)c1Cl
inactive: SK-MEL-2 melanoma 39.1% | EKVX NSCLC 36.6% | SN12C renal 31.6% | TK-10 renal 73.4% | ACHN renal 32.2% | CAKI-1 renal 81.7% | A498 renal 63.7% | HL-60(TB) leukemia 24.9% | CCRF-CEM leukemia 35.3% | SR leukemia 24.3% | RPMI-8226 leukemia 25.1% | OVCAR-5 ovarian 77.7% | OVCAR-4 ovarian 15.8% | SK-OV-3 ovarian 64% | HS 578T breast 34.8%
active: UO-31 renal 3.66% | OVCAR-8 ovarian -4.12% | IGROV1 ovarian -33.3% | OVCAR-3 ovarian -11.7%

COc1ccc(N(CC(=O)NCCC[Te]c2ccccc2)C(=O)CNC(=O)OC(C)(C)C)cc1
inactive: SK-MEL-2 melanoma 80% | SN12C renal 18.7% | TK-10 renal 76.1% | ACHN renal 83.9% | CAKI-1 renal 70.4% | CCRF-CEM leukemia 14% | MOLT-4 leukemia 12.1% | SR leukemia 12.7% | RPMI-8226 leukemia 13% | OVCAR-5 ovarian 22% | OVCAR-4 ovarian 118% | OVCAR-3 ovarian 103% | HS 578T breast 11.7%
active: EKVX NSCLC -5.01% | UO-31 renal -3.8% | A498 renal -16% | OVCAR-8 ovarian 9.87% | SK-OV-3 ovarian -7.96% | IGROV1 ovarian 4.89%

CC[C@H](C)[C@H](NC(=O)[C@H]1CCCCN1C)C(=O)N(C)[C@H](C[C@@H](OC(C)=O)c1nc(C(=O)N[C@@H](Cc2ccccc2)C[C@H](C)C(=O)OC)cs1)C(C)C
active: A498 renal 7.53% | CCRF-CEM leukemia 4.02% | MOLT-4 leukemia 4.63% | SR leukemia -7.13% | OVCAR-3 ovarian -0.916%
inactive: SK-MEL-2 melanoma 42.8% | EKVX NSCLC 36.7% | SN12C renal 37.2% | UO-31 renal 40.3% | TK-10 renal 18.1% | ACHN renal 13.6% | CAKI-1 renal 32.2% | RPMI-8226 leukemia 27.5% | OVCAR-8 ovarian 16.4% | OVCAR-5 ovarian 58.1% | OVCAR-4 ovarian 51.5% | SK-OV-3 ovarian 41% | IGROV1 ovarian 25.9% | HS 578T breast 33.8%

CC(C)COC(C[N+](=O)[O-])C(Cl)(Cl)Cl (stereo not given)
inactive: SK-MEL-2 melanoma 115% | EKVX NSCLC 97.2% | SN12C renal 105% | UO-31 renal 97.2% | TK-10 renal 105% | ACHN renal 107% | CAKI-1 renal 102% | A498 renal 84.6% | CCRF-CEM leukemia 113% | MOLT-4 leukemia 103% | SR leukemia 94.7% | RPMI-8226 leukemia 116% | OVCAR-8 ovarian 101% | OVCAR-5 ovarian 109% | OVCAR-4 ovarian 101% | SK-OV-3 ovarian 106% | IGROV1 ovarian 103% | OVCAR-3 ovarian 115% | HS 578T breast 119%

CCn1c2ccccc2c2cc(C(=O)c3cccc4c3CCCN4)ccc21
inactive: SK-MEL-2 melanoma 99.5% | EKVX NSCLC 99.3% | SN12C renal 93.7% | UO-31 renal 94.1% | TK-10 renal 107% | ACHN renal 102% | CAKI-1 renal 99.3% | A498 renal 112% | CCRF-CEM leukemia 120% | MOLT-4 leukemia 104% | SR leukemia 95.3% | RPMI-8226 leukemia 112% | OVCAR-8 ovarian 113% | OVCAR-5 ovarian 99% | OVCAR-4 ovarian 101% | SK-OV-3 ovarian 106% | IGROV1 ovarian 110% | OVCAR-3 ovarian 103% | HS 578T breast 92.1%

O=[N+]([O-])c1ccc([Se]C2CCCCC2Cl)c([N+](=O)[O-])c1 (stereo not given)
active: UO-31 renal -88.3%
inactive: SK-MEL-2 melanoma 66.5% | EKVX NSCLC 46% | SN12C renal 59.5% | TK-10 renal 102% | ACHN renal 88.2% | CAKI-1 renal 76.7% | A498 renal 29.4% | CCRF-CEM leukemia 80.9% | MOLT-4 leukemia 73.2% | SR leukemia 78.7% | RPMI-8226 leukemia 82.8% | OVCAR-8 ovarian 59.7% | OVCAR-5 ovarian 101% | OVCAR-4 ovarian 78.8% | SK-OV-3 ovarian 106% | IGROV1 ovarian 70.8% | OVCAR-3 ovarian 88.2% | HS 578T breast 22.2%

C[C@@]1(CCCCCCCCCc2ccc(O)cc2)C[C@]2(C)OC(=O)C[C@@H]2OO1
inactive: SK-MEL-2 melanoma 117% | EKVX NSCLC 98.7% | SN12C renal 98.5% | UO-31 renal 16.7% | TK-10 renal 112% | ACHN renal 65.5% | CAKI-1 renal 65.1% | A498 renal 104% | CCRF-CEM leukemia 75.4% | MOLT-4 leukemia 78% | RPMI-8226 leukemia 83% | OVCAR-8 ovarian 94.5% | OVCAR-5 ovarian 94.7% | OVCAR-4 ovarian 85.5% | SK-OV-3 ovarian 122% | OVCAR-3 ovarian 126% | HS 578T breast 92.9%
active: IGROV1 ovarian -51.3%

ClCCN(CCCl)c1ccc(-n2cnc3c(Cl)ncnc32)cc1
inactive: SK-MEL-2 melanoma 69% | EKVX NSCLC 28.7% | SN12C renal 47.8% | TK-10 renal 84.7% | A498 renal 95.2% | CCRF-CEM leukemia 13.1% | RPMI-8226 leukemia 59.6% | OVCAR-8 ovarian 35.1% | OVCAR-5 ovarian 117% | SK-OV-3 ovarian 90.5% | HS 578T breast 49.5%
active: UO-31 renal -85.9% | ACHN renal -82.1% | CAKI-1 renal -88.2% | HL-60(TB) leukemia -9.68% | SR leukemia -29.2% | IGROV1 ovarian -84.5% | OVCAR-3 ovarian -35.4%

c1ccc(COc2ccc3[nH]cc(CCN(Cc4ccccc4)Cc4ccccc4)c3c2)cc1
inactive: SK-MEL-2 melanoma 93.6% | EKVX NSCLC 82.8% | SN12C renal 86.3% | UO-31 renal 60.3% | TK-10 renal 109% | ACHN renal 97.1% | CAKI-1 renal 71.8% | A498 renal 105% | CCRF-CEM leukemia 73.8% | MOLT-4 leukemia 70.7% | SR leukemia 69.5% | RPMI-8226 leukemia 74.9% | OVCAR-8 ovarian 98.1% | OVCAR-4 ovarian 95.4% | SK-OV-3 ovarian 91.2% | IGROV1 ovarian 90.7% | OVCAR-3 ovarian 96.7% | HS 578T breast 99.5%

CCN1C(=O)C(=C/C=C/c2ccccc2)C(=O)N(CC)C1=O
inactive: SK-MEL-2 melanoma 99.9% | EKVX NSCLC 112% | SN12C renal 75.8% | UO-31 renal 70.1% | TK-10 renal 94.3% | ACHN renal 70.3% | CAKI-1 renal 87.8% | A498 renal 94.3% | RPMI-8226 leukemia 61% | OVCAR-8 ovarian 54% | OVCAR-5 ovarian 107% | SK-OV-3 ovarian 103% | IGROV1 ovarian 84.5% | OVCAR-3 ovarian 42.6% | HS 578T breast 91.2%
active: CCRF-CEM leukemia -14.1% | MOLT-4 leukemia 6.92% | SR leukemia -6.58%

O=C(CCCC1CCCCC1)OCC(Cl)(Cl)Cl
inactive: SK-MEL-2 melanoma 109% | EKVX NSCLC 105% | SN12C renal 106% | UO-31 renal 91.1% | TK-10 renal 98.7% | ACHN renal 110% | CAKI-1 renal 102% | A498 renal 60.6% | HL-60(TB) leukemia 100% | MOLT-4 leukemia 107% | SR leukemia 103% | RPMI-8226 leukemia 95.7% | OVCAR-8 ovarian 110% | OVCAR-5 ovarian 120% | OVCAR-4 ovarian 105% | SK-OV-3 ovarian 101% | IGROV1 ovarian 106% | OVCAR-3 ovarian 104% | HS 578T breast 103%

c1cnc2[nH]cc(-c3csc(-c4cn(CCCCN5CCOCC5)c5ccccc45)n3)c2c1
active: SR leukemia -20.1%
inactive: SK-MEL-2 melanoma 87.8% | EKVX NSCLC 64% | SN12C renal 67% | UO-31 renal 25.4% | TK-10 renal 64.4% | ACHN renal 32.4% | CAKI-1 renal 44.3% | A498 renal 56.8% | CCRF-CEM leukemia 10.1% | MOLT-4 leukemia 13.1% | RPMI-8226 leukemia 32.6% | OVCAR-8 ovarian 60.6% | OVCAR-5 ovarian 72.5% | OVCAR-4 ovarian 74.8% | SK-OV-3 ovarian 81.1% | IGROV1 ovarian 34.9% | OVCAR-3 ovarian 59.8% | HS 578T breast 54.9%
